Experimental data published in PubChem BioAssay AID2417 (National Center for Advancing Translational Sciences (NCATS), 2010).
The campaign covered roughly 140,000 compounds. About 4,300 (3.1%) were called active. Roughly 21% stayed inconclusive and do not appear here. The sample as a whole holds a higher share of actives than the screen did. Unmarked numbers belong to inactive results.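 The calls were made as follows: active = readout at or below -70, meaning at least 70% loss of cells showing the perinucleolar compartment, a nuclear body marking cancer cells; inconclusive = readout between -30 and a set limit; inactive = the rest.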

assay: High Content Assay for Compounds that inhibit the Assembly of the Perinucleolar Compartment; settings: PC3M PTB-GFP, PNC prevalence imaging, 16 h; at 10 µM; hits give low values;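 also: plate controls were DMSO wells for no effect and camptothecin positive control wells for full effect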
How it was run: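 Compounds are pinned in duplicate onto adhered PC3M cells stably expressing GFP-tagged PTB and incubated 16 h at 37 C. Cells are then fixed, nuclei stained with Hoechst, and PNC-positive cells counted.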

Row | Compound | activity change (PNC), negative = inhibition
1 | O=C(NCc1ccccc1Cl)C1CCC(CNc2c(N3CCCCC3)c(=O)c2=O)CC1 (centres undefined) | 42.7%
2 | C=CCOc1ccc(/C=N/n2cncn2)cc1OC | 5.24%
3 | Cc1ccc(N(C(=O)c2ccc(CN3CCOCC3)o2)C(C(=O)NCCC(C)C)c2cccs2)c(C)c1 (centres undefined) | 4.19%
4 | COc1cc(/C=C/C(=O)OCC(=O)Nc2cccc(Oc3ccccc3)c2)ccc1O | -28.3%
5 | CCCCn1c(SCc2ncc(-c3ccccc3)o2)nc2cc(S(N)(=O)=O)ccc21 | 27%
6 | COc1ccc(C)cc1NC(=O)C(Sc1ccccc1)c1ccccc1 (centres undefined) | -2.98%
7 | Cc1ccc2nsnc2c1NC(=O)c1ccccc1[N+](=O)[O-] | -1.05%
8 | CC1CCN(S(=O)(=O)c2ccc(S(=O)(=O)NCc3ccco3)cc2)CC1 | -100% (active)
9 | COc1ccc2c(c1)C(SCC(=O)NCc1ccccc1)CC(C)(C)O2 (centres undefined) | 27.2%
10 | O=C(NCc1cccnc1)c1cn(-c2ccccc2)nc1-c1cccs1 | -139% (active)
11 | CCC(C)(C(=O)Nc1ccccc1C)N(C(=O)CNC(C)=O)c1ccc(C)cc1 (centres undefined) | -15.4%
12 | CC(C)N1C(=O)N(c2ccccc2)C(C)(O)CC1(C)C (centres undefined) | -24.7%
13 | CC(=O)c1sc(N/N=C\c2ccc(C)cc2)nc1C | 25.4%
14 | COc1ccc(NC(=O)c2nc(-n3nc(C)cc3C)ccc2Cl)cc1Cl | -28.2%
15 | Cc1ccc(NC(=O)CSCC(=O)NC2CCCCC2)cc1 | 13.8%
16 | Cc1ccc(C(=O)OCc2nc(N)nc(Nc3ccccc3C)n2)cc1 | -25%
17 | CN1CCN(C(=O)/C(=C\c2cccs2)NC(=O)c2cccs2)CC1 | 0.966%
18 | COc1ccc(Cc2nnc(N/N=C/c3ccccc3O)[nH]c2=O)cc1OC | -84.6% (active)
19 | Cc1ccc(-n2c(SCC(=O)Nc3ncc(Cl)cc3Cl)nc3ccccc32)cc1 | -115% (active)
20 | Fc1ccc2c(c1)C(c1cccnc1)=NNC(c1cccs1)=N2 | 17.9%
21 | C=CCn1c(SCC(=O)/C(C#N)=C(\C)N)nc2sc(C)c(C)c2c1=O | -7.62%
22 | O=C(Nc1nnc(SCc2ccc(Cl)cc2Cl)s1)C1COc2ccccc2O1 (centres undefined) | 43%
23 | O=C(CNCc1ccc(F)cc1)Nc1ccccc1-c1ccccc1 | 23.9%
24 | CN(c1ccccc1)c1nc(N)c([N+](=O)[O-])c(NCc2ccco2)n1 | 22%

Row | Compound | activity change (PNC), negative = inhibition
25 | CC(=O)NC1=NN(C(C)=O)C(C)(CCS(=O)(=O)c2ccc(Cl)c(Cl)c2)S1 (centres undefined) | 72.1%
26 | O=C(Nc1ccc(N2C(=O)c3cccc4cccc(c34)C2=O)cc1)c1ccc(N2CCCCC2)c([N+](=O)[O-])c1 | 12%
27 | O=C(Cc1cccs1)Nc1cccc(-c2nc3ccccc3[nH]2)c1 | 3.35%
28 | COc1ccc(-c2noc(-c3cccc(OC)c3OC)n2)cc1OC | 7.54%
29 | CCOC(=O)c1c(NC(=O)Cn2nc(C(F)(F)F)cc2C)sc2c1CCC2 | 36.1%
30 | COc1ccc(NC(=O)c2ccc(C#CC(C)(C)O)cc2)cc1 | -12.4%
31 | CC(C)C(=O)NC(=S)Nc1ccccc1F | 28.8%
32 | O=C(NCCN=C1NS(=O)(=O)c2ccccc21)c1ccc(S(=O)(=O)N2CCOCC2)cc1 | -5.59%
33 | CC(=O)NC1=NN(C(C)=O)C(C)(c2ccc(C)cc2)S1 (centres undefined) | 54.1%
34 | Clc1cccc(CN2COc3c(cc(Cl)c4cccnc34)C2)c1 | -27.1%
35 | CCCCC(C(=O)OCC(=O)c1ccc(OC)cc1)N1C(=O)c2ccccc2C1=O (centres undefined) | -100% (active)
36 | C/C(=N\NC(=O)Cc1ccc(Cl)cc1)c1ccccn1 | -18.2%
37 | N#C/C(=C/c1ccc(N2CCCCC2)o1)C(=O)NCCc1c[nH]c2ccccc12 | -86.8% (active)
38 | NC1=C([N+](=O)[O-])C(c2ccccc2)C2=C(CCCC2=O)O1 (centres undefined) | 6.59%
39 | O=C(Nc1ccc2c(c1)OCCO2)c1ccncc1 | -27.2%
40 | CCCOc1ccc(NC(=O)CC2C(=O)N(C)C(=S)N2Cc2ccc3c(c2)OCO3)cc1 (centres undefined) | -134% (active)
41 | Cc1cccc(NC(=O)C2CCN(S(=O)(=O)c3cccc4cccnc34)CC2)c1 | 20.6%
42 | COc1cccc(NC(=O)CN(C)S(=O)(=O)c2ccc(C)cc2)c1 | -3.49%
43 | Cc1cccc2cc(C#N)c(N3CCCC3)nc12 | -8.64%
44 | O=C(NC1CCC(O)CC1)c1ccc(S(=O)(=O)NCc2ccco2)cc1 (centres undefined) | -13.5%
45 | O=C(CN1C(=O)/C(=C\c2ccc(C(F)(F)F)cc2)Sc2ccccc21)NCc1ccco1 | 37.6%
46 | COc1ccc(S(=O)(=O)N2CCCCC2)cc1Br | -11%
47 | Cn1c(=O)cc(OCCCC(=O)N2CCN(Cc3ccc4c(c3)OCO4)CC2)c2ccccc21 | 19.5%
48 | Cc1c(NC(=O)Nc2ccccc2Cl)sc(=S)n1C | -119% (active)

Row | Compound | activity change (PNC), negative = inhibition
49 | O=c1c2sccc2nc(SCc2cc(=O)n3ccccc3n2)n1-c1ccc(Br)cc1 | 0.678%
50 | CCOc1ccc(N2C(=O)/C(=C/c3ccc(C)o3)N(C)C2=S)cc1 | 15.7%
51 | COc1ccc(C2CC(c3ccccc3)=NN2C(=O)c2ccc(Cl)c([N+](=O)[O-])c2)cc1 (centres undefined) | 27.8%
52 | C/C(=N/NC(=O)c1ccc(Br)o1)c1ccc(C)o1 | -24.9%
53 | COc1ccc(/C=C(\C#N)C(=O)NCCCn2ccnc2)cc1 | 60.5%
54 | O=C(CN1CCN(C(=O)c2cccc(F)c2)CC1)Nc1ccccc1F | 6.16%
55 | COc1cccc2c(O)cc(=O)n(C)c12 | 3.35%
56 | O=C(O)CCC(=O)Nc1ccc(N2CCOCC2)cc1 | -23.8%
57 | CCc1nnc(NC(=O)CCN(c2ccc(C)cc2)S(=O)(=O)c2ccccc2)s1 | 2.13%
58 | CCOC(=O)C1C(=O)NC(N2CCN(c3ccccc3)CC2)=NC1c1ccco1 (centres undefined) | -90% (active)
59 | Cc1ccc(-c2nc(CS(=O)CC(=O)N3CCN(c4ncccn4)CC3)c(C)o2)cc1 (centres undefined) | 11.5%
60 | COc1ccccc1-c1nnc(NC(=O)c2cccc(N3C(=O)CCC3=O)c2)o1 | -7.63%
61 | Cc1cc(C(=O)COC(=O)CNC(=O)c2ccc(F)cc2)c(C)n1Cc1ccco1 | 8.75%
62 | COc1cc(NC(=O)COC(=O)CSc2ccc3ccccc3c2)c(C)cc1[N+](=O)[O-] | 0.296%
63 | CCOC(=O)C1=C(C)NC(C)=C(C(=O)OCC)C1C1=COCCO1 | 12%
64 | CCCOc1ccccc1C1CC(=O)Nc2cc3c(cc21)OCO3 (centres undefined) | -92% (active)
65 | Cc1ccc(C(=O)N2CC(=O)Nc3ccccc32)o1 | -19.5%
66 | CC(C)NC(=S)N1CCN(C(c2ccccc2)c2ccccc2)CC1 | 12%
67 | COc1ccc(C(CC(=O)c2ccccc2)S(=O)(=O)c2ccccc2)cc1 (centres undefined) | 10.3%
68 | Cc1ccc(-c2cn3cc([N+](=O)[O-])ccc3n2)cc1 | 19.9%
69 | CCn1c(COc2cccc(OC)c2)nnc1SCC(=O)N1CCOCC1 | -11.5%
70 | Cc1cc(C)c(C#N)c(SCC(=O)NN2CC(=O)N(c3ccccc3F)CC2=O)n1 | 43.3%
71 | Cc1cc(/C=C2\SC(=Nc3ccc(N4CCOCC4)cc3)N(C)C2=O)c(C)n1-c1cccnc1 | -27.8%
72 | O=C(/C=C/c1ccccc1[N+](=O)[O-])NCC1CCCO1 (centres undefined) | 58.9%

Row | Compound | activity change (PNC), negative = inhibition
73 | CC(=O)Nc1ccc(OC(=O)COc2ccc(Br)cc2)cc1 | 36.4%
74 | COc1ccc(C(=O)Nc2ccc3c(c2)OCO3)cc1OC | 5.14%
75 | Cc1cc(C)n(C(=O)c2ccc(S(=O)(=O)N3CCCC3)cc2)n1 | 5.75%
76 | Cc1c(Cl)c([N+](=O)[O-])nn1CCCC(=O)NC(C)c1ccccc1 (centres undefined) | -83.2% (active)
77 | Cc1ccn(CC(=O)N2N=C(C(F)F)CC2(O)C(F)F)n1 (centres undefined) | 3.67%
78 | COC(=O)C1=C(C)N(C)C(C)=C(C(=O)OC)C1c1cccc(Br)c1 | 20%
79 | O=C(Nc1cccc2cccnc12)c1cccc(N2C(=O)CCC2=O)c1 | -100% (active)
80 | COC(=O)c1c(C)[nH]c(C(=O)/C=C/c2ccc(Cl)cc2)c1C | 0.424%
81 | O=C(Nc1ccccc1Cc1ccccc1)c1ccc2c(c1)SC1=NS(=O)(=O)CCN12 | 18.7%
82 | OC(COCc1ccco1)CN1CCN(c2ccccc2)CC1 (centres undefined) | -85.3% (active)
83 | COc1ccc(C2=NOC(C(=O)NCc3ccco3)C2)cc1OC (centres undefined) | -87% (active)
84 | CCc1nnc(NC(=O)/C=C/c2ccc(C)o2)s1 | 43.5%
85 | CC(Sc1nc(-c2ccccc2)cc(C(F)(F)F)n1)C(=O)Nc1ccc2c(c1)OCO2 (centres undefined) | -18%
86 | Cc1scc(C(=O)NNC(=S)NCc2ccccc2)c1C | 11.8%
87 | CCOC(=O)N1CCN(C(=O)C2CCN(Cc3ccc(OC)cc3OC)CC2)CC1 | 33.2%
88 | Cc1cc(Nc2ccccc2)n(CCC#N)n1 | -16.1%
89 | COc1ccc(S(=O)(=O)Nc2ccc(S(=O)(=O)N3CCCCC3)cc2)cc1OC | -88.7% (active)
90 | CCc1cccc(NC(=O)CCC(=O)O)c1 | -102% (active)
91 | O=C(NCCc1ccccc1)/C(=C\c1ccc([N+](=O)[O-])cc1)NC(=O)c1ccccc1 | -6.81%
92 | Cc1cc(Nc2ccccc2)nc(N)n1 | -28.7%
93 | O=C(NCCCO)/C(=C\C=C\c1ccccc1)NC(=O)c1ccccc1Cl | 26.4%
94 | FC(F)(F)c1cccc(-c2cc3ccccc3nc2N2CCCC2)c1 | -94.9% (active)
